Hit rate of the full screen: of about 190,000 compounds, about 1,300 (0.68%) were called active. Shown is part of a subset that was picked to be rich in actives. A number with no mark means an inactive call. No stated cut-off is given here; in the data, active means inhibition above about 50%; inactive means the rest.

In the assay the target is Mannose-6-phosphate isomerase (Homo sapiens) (UniProt P34949). Put plainly: human PMI inhibitors, high substrate, primary screen, biochemical, fluorescence intensity, high mannose 6-phosphate (AID 1220). The settings on record: recombinant PMI enzyme, coupled fluorescence intensity; at 20 µM; stronger effect = higher value.
Sequence of Mannose-6-phosphate isomerase (Homo sapiens) (P34949 whole entry, looked up): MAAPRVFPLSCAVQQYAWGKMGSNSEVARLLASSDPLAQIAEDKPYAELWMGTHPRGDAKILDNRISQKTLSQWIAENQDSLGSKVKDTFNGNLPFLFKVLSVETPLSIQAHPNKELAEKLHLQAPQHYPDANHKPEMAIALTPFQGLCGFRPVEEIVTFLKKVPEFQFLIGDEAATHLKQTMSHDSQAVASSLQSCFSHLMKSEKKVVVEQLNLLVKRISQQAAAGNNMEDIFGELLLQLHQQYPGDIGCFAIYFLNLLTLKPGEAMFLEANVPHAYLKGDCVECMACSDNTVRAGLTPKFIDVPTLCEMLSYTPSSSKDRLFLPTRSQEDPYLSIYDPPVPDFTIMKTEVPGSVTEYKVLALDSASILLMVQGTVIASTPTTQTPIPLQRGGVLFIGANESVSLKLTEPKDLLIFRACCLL
Turning to `CCOc1cc(CNCc2ccncc2)cc(Br)c1OCc1ccc(F)cc1`, the inhibition (commonly the change of the read-out against control, counted positive when it falls) is 5.1%.
For the compound `O=C(Cc1csc(N2CCOCC2)n1)N/N=C/c1cccc(O)c1`, the inhibition was 6.6%.
Take `CCC1CCCCN1C(=O)c1sc2ncnc(N(CC)CC)c2c1C` (stereo not given): the inhibition is -1.9%.
For `CC(=O)CC(=O)Nc1ccc(C(N)=O)cc1` the value was 6.1%.
Take `COc1cccc(CNC(=S)Nc2cc(C)cc(C)c2)c1`: the inhibition was 4.2%.
Take `O=C(COc1ccc([N+](=O)[O-])cc1)NCc1ccncc1`: the inhibition is -2.2%.
As to `COc1cc(OC)c(-c2nnc3n(CCc4ccccc4)c(=O)c4ccccc4n23)cc1OC`, the inhibition is 10.4%.
As for `NC(=O)C1=C[C@@H](c2ccc(Br)cc2)C[C@@H](OCCCCO)O1`, the inhibition was 66.1% (active).
The figure for `COCCN=c1scc(-c2cc(OC)c(OC)c(OC)c2)n1/N=C/c1c(C)[nH]c2ccccc12` is 13.7%; for `Clc1ncn(C23CC4CC(CC(C4)C2)C3)n1` it is -0.3%.
With `CC(C)(C)CNc1cc(N2CCOCC2)ccc1[N+](=O)[O-]`, the inhibition was 16.1%.
As to `COc1ccc(C(=O)Nc2nc3c(s2)Cc2cc(OC)ccc2-3)cc1`, the inhibition is 26.8%.
On to `COc1ccc(C(=O)/C=C(\C)Nc2ccc3c(c2)OCO3)cc1`, for which the inhibition is 33.7%.
Consider `COc1ccc(OC)c(NC(=O)Nc2ccccc2C)c1`, for which the inhibition was 1.9%.
As to `Cc1cccc(OCC(=O)O/N=C(\N)Cc2cccs2)c1`, the inhibition is 0%.
For `O=C(Oc1cccc2cccnc12)c1cccc(-n2cnnn2)c1` the value was 27.9%; for `CCN(C(=O)CN1CCN(c2ccc(O)cc2)CC1)c1c(N)n(Cc2ccccc2)c(=O)[nH]c1=O`, 51.6% (active).
In the case of `Cc1ccc(-c2csc(NC(=O)CSc3ncn(-c4ccccc4)n3)n2)cc1`, the inhibition was 0%.
The figure for `CC(C)[C@H](NC(=O)c1ccccc1)C(=O)OCc1nnc(-c2ccccc2)o1` is 3.9%; for `CC1(C)CC(=O)C=C(Nc2ccccc2O)C1` it is 7.6%; for `CCOc1ccccc1NC(=O)c1ccc2nccnc2c1` it is 14.2%.
Consider `Cc1ccc(N=Cc2cc3c(cc2O)OC(N)=C(C#N)C3c2ccccc2)cc1` (stereo not given), for which the inhibition is 10.5%.
Regarding `COc1ccc(C(=O)CSc2nnc(CNC(=O)c3ccc(OC)cc3)n2C)cc1`, the inhibition was -5.4%.
The figure for `CCCC(=O)NC(c1cccs1)c1cc(Cl)c2cccnc2c1O` (stereo not given) is 38.8%; for `CC1CCC(C(C)C)C(OC(=O)COC(=O)c2cccn2C)C1` (stereo not given) it is 16%; for `Cc1[nH]c(=O)c(C#N)cc1-c1ccccc1` it is 10.3%.
`COc1ccc(/C=N/Nc2nonc2N)cc1OC`: the inhibition is -6.6%.
For `Cc1cc(=O)n2nc(N3CCC(C(=O)NC4CCCc5ccccc54)CC3)sc2n1` (stereo not given), the inhibition was -0.3%.
For `O=C(O)c1cn(Cc2cccnc2)c(=O)c2ccccc12` the value was 1.5%; for `O=C(CCc1ccccc1)Nc1ccc(N2CCCCC2)cc1`, 3.5%.
The figure for `CCCC(=O)Nc1nc2ccc(OC)cc2s1` is 7.2%.
With `CC1=C(C(=O)Nc2ccccc2)C(c2ccccc2[N+](=O)[O-])NC(=O)N1` (stereo not given), the inhibition was 53.3% (active).
In the case of `CN(Cc1ccon1)C(=O)CC1C(=O)NCCN1CC(C)(C)C` (stereo not given), the inhibition was 35.3%.
`CC1=NOC(=O)/C1=C/c1ccc(-c2ccc(Cl)cc2)o1`: the inhibition is 13.4%.
Turning to `CCOC(=O)N1CCC(NC(=O)c2ccc3c(c2)N(Cc2ccccc2)CCS3)CC1`, the inhibition is 13.2%.
With `O=C(O)CCn1c2c(c3ccccc31)CCCC2`, the inhibition is 8.9%.
The figure for `OC(c1ccccc1)c1nc2ccccc2s1` (stereo not given) is 6%; for `COc1ccc(CNC(=S)Nc2ccc(OC)cc2)cc1` it is 7.4%; for `O=C1Nc2ccc(S(=O)(=O)N3CCCC3)c3ccc(S(=O)(=O)N4CCCC4)c1c23` it is 32.5%.
On to `COc1ccc(S(=O)(=O)N2CCCCC2)cc1NC(=S)Nc1cccc(Cl)c1C`, for which the inhibition is 7.7%.
Regarding `Cc1nn(-c2ccccc2)c2[nH]c(=O)c(CNCCN3CCOCC3)cc12`, the inhibition was 4.3%.
In the case of `COc1ccc(OC)c(-c2nnc(NC(=O)C(C)Sc3nncn3C)s2)c1` (stereo not given), the inhibition was 91.6% (active).
As to `COc1ccc(N2CCN(CCC3Oc4cc([N+](=O)[O-])ccc4NC3=O)CC2)cc1` (stereo not given), the inhibition was 38.8%.
For the compound `CCn1c2ccccc2c2cc(NC(=O)CCCN3C(=O)CCC3=O)ccc21`, the inhibition was -9.6%.
Regarding `S=C(Nc1ccc(N2CCOCC2)cc1)Nc1ccc2snnc2c1`, the inhibition is 41%.
For `CCN1C(=O)/C(=C\c2ccc3c(c2)OCO3)C(C(=O)OC)=C1C` the value was -6.5%; for `CN1CCN(C(=O)C2=C[C@H](C(C)(C)C)C[C@H](OCCCCO)O2)CC1`, 0.2%; for `Cc1ccc(Sc2cnc(N)nc2C)cc1`, 3.4%.
As for `Cc1noc(C)c1S(=O)(=O)Nc1ccc(C(=O)NCCc2ccccc2)cc1`, the inhibition was 3.4%.
Take `COc1ccc(NC(=O)c2cccc(S(=O)(=O)N3CCOCC3)c2)cn1`: the inhibition was -1.9%.
For `CC(=O)N(C)c1ccc(NC(=S)Nc2cccc3ccccc23)cc1` the value was 55.1% (active).
With `Cc1ccc(C(=O)OCC(=O)Nc2ccccc2)cc1NC(=O)c1ccco1`, the inhibition was -0.6%.
Consider `CN1CCN(Cc2c(O)ccc3cc(Br)ccc23)CC1`, for which the inhibition is 64.6% (active).
As for `Cc1cnc(NC(=O)CC2CCCC2)s1`, the inhibition was -13.1%.
For `COc1ccc(NC(=O)CSc2ncnc3c2cnn3Cc2ccccc2)cc1` the value was 8.2%; for `CC(=O)NC(Cc1ccccc1)c1ccc2c(c1)OCCCO2` (stereo not given), 4.4%; for `Nc1cc(-c2cccc(Br)c2)nn1Cc1ccccc1`, 11.2%.
For `Cc1cccc(C)c1N=Cc1c(C(F)(F)F)[nH][nH]c1=O` the value was 0.2%; for `COc1ccc(C2=NN(c3nc(C)cc(C)n3)C(=O)C2)cc1`, 51.6% (active).
Take `Cc1cc(C)nc(-n2nc(C)cc2NC(=O)CN2CCCC(C)C2)n1` (stereo not given): the inhibition is 4.4%.
For `COc1ccc2c(c1)CC/C(=C/c1cc(OC)c(OC)c(OC)c1)C2=O`, the inhibition is 52.2% (active).
Consider `CCOC(=O)C1(C)C=C(Nc2ccc(C)cc2)C(=O)N1c1ccc(C)cc1` (stereo not given), for which the inhibition was -5.2%.
For `COC(=O)c1ccc(/C=N/NC(=S)NCCN2CCOCC2)cc1` the value was -1.5%; for `O=C(/C=C/c1c[nH]c2ccccc12)c1ccccc1`, 52.5% (active).
On to `CN1C(=S)SC(N(O)C(=O)Nc2ccccc2)C1(C)C` (stereo not given), for which the inhibition is 10.2%.
In the case of `CCN=c1scc(-c2cccs2)n1/N=C/c1cc(OC)ccc1O`, the inhibition was -21.1%.
`CCc1c(C(=O)Nc2ccc(OC)c(Cl)c2)[nH]c(C)c1C(C)=O`: the inhibition was -0.2%.
For `O=C(Nc1ccc2nsnc2c1)N1CCCCC1` the value was 24.1%; for `CCOC(=O)N1CCN(C(=O)Nc2ccc3nc(C)c(C)nc3c2)CC1`, 48.9%; for `CC(C)CN1C(=O)c2ccc(NC(=O)c3ccco3)cc2C1=O`, 6.2%.
Consider `COc1ccc(NC(=O)c2onc(C)c2Cl)cc1OC`, for which the inhibition is -15%.
Regarding `CC(NC(=S)Nc1cccc(C(F)(F)F)c1)C(C)(C)C` (stereo not given), the inhibition is 54.2% (active).
Take `O=C(O)CN(c1ccc2c(c1)OCCO2)S(=O)(=O)c1ccccc1`: the inhibition is -2.6%.
For `CCN(CC)C(=S)SSC(=S)N(CC)CC` the value was 0.3%.
As to `COCCN(CCOC)Cc1c(O)ccc2c3c(c(=O)oc12)CCC3`, the inhibition is 50.9% (active).
The figure for `Cn1c(=O)c2cc(S(=O)(=O)NC(C(=O)Nc3cccc(F)c3)c3ccccc3)ccc2n(C)c1=O` (stereo not given) is 1.9%; for `C=CCNC(=S)Nc1cccc(NC(=S)NCC=C)c1` it is 5.5%.
Take `Cc1ccc(-c2nnc(SCC(=O)NNC(=O)COc3ccccc3C)n2C)cc1`: the inhibition was 3.3%.
As to `CCOc1ccc(NC2=C(OC)C(=O)c3ccccc3C2=O)cc1`, the inhibition is 25.9%.
For `Cc1cc(-c2ccccc2)nc(N(C)C)c1S(C)(=O)=O` the value was 2%; for `Cc1cccc(N2CCN(C(=O)c3ccccn3)CC2C)c1` (stereo not given), 9.3%; for `CCCCCn1c(N)c(C#N)c2nc3ccccc3nc21`, 42.7%.
Regarding `CC1=C(C(=O)N2CCOCC2)C(c2cccc(C)c2)NC(=S)N1` (stereo not given), the inhibition is -12.7%.
Regarding `Cc1ccc(/C=N\NC(=O)C2COc3cc4ccccc4cc3O2)o1` (stereo not given), the inhibition was 0.7%.
Regarding `COc1ccc2c(c1)CC/C(=C/c1ccncc1)C2=O`, the inhibition was 11.5%.
For `CCOc1ccc(CNC(=O)CCc2cn(Cc3ccccc3)c3ccccc23)cc1` the value was 0.6%; for `Cn1c(Cn2c(=O)sc3ccccc32)nnc1SCC(=O)NCC1CCCO1` (stereo not given), 2.5%.
With `COc1ccc(CNCC(O)(c2ccc(Cl)cc2)c2ccc(Cl)cc2)cc1OC`, the inhibition was 55.1% (active).
Turning to `CCS(=O)(=O)c1ccc(-c2csc(-c3ccccc3Cl)n2)c(Cl)c1Cl`, the inhibition is 5.5%.
For `CN1CCC/C1=C/C=C1\SC(=S)NC1=O`, the inhibition is 53.1% (active).
Take `COc1ccc(C2C3=C(Nc4ncnn42)c2ccccc2CC3)cc1OC` (stereo not given): the inhibition was 38.6%.
On to `Cc1ccc(C(=O)OCC(=O)Nc2ccccc2C(F)(F)F)cc1S(=O)(=O)N1CCOCC1`, for which the inhibition is 3.2%.
In the case of `CCc1nc(Nc2ccc3c(c2)OCO3)c2oc3ccccc3c2n1`, the inhibition is 23%.
With `CCc1ccc(NCc2cc3c(C)nn(-c4ccccc4)c3[nH]c2=O)cc1`, the inhibition is 8.8%.
For `S=C(NCc1ccc(Cl)c(Cl)c1)Nc1ccc2c(c1)OCO2`, the inhibition is 10.2%.
As to `COc1ccccc1NC(=O)NCC(=O)Nc1c(C)cccc1C`, the inhibition was -13.9%.
`Cc1ccc(NC(=S)N2CCN(S(=O)(=O)c3c(F)cccc3F)CC2)cc1C`: the inhibition was 11.5%.
The figure for `CN1CCN(C2=CC3=CC(=C(C#N)C#N)CCC3CC2)CC1` (stereo not given) is 61.8% (active); for `COc1ccc(NC(=O)CSc2ccc(F)cc2)cc1S(=O)(=O)N1CCCCC1` it is 8.6%.
Turning to `CCN1/C(=C/c2ccc3ccccc3[n+]2CC)C=Cc2ccccc21`, the inhibition was 17.7%.

(Values after PubChem BioAssay AID1220 (Sanford-Burnham Center for Chemical Genomics, 2008).)
